Source: publication PMC5700166

Key:
Assay in all cases: protein-binding microarray (PBM); PBM: ~300 nM protein, 6 mM HEPES pH 7.8, 80 mM KCl, 0.5 mM EDTA, 0.5 mM EGTA, 6% glycerol, 35 ng/ul poly-dIdC, 1% milk, 1 h, room temperature; Ap Aiptasia and Nv Nematostella (sea anemones) / Co Capsaspora / Aq Amphimedon (sponge) / Dm Drosophila / Hu human; RHD is the Rel homology domain; high values mean tight binding
Conditions in all cases: dsDNA, one strand shown
GST-Ap-NF-kB RHD = molecular target: T1, GST-Ap-NF-kB RHD (Exaiptasia pallida (Aiptasia), UniProt A0A913YAJ5 2-422)
T1 sequence: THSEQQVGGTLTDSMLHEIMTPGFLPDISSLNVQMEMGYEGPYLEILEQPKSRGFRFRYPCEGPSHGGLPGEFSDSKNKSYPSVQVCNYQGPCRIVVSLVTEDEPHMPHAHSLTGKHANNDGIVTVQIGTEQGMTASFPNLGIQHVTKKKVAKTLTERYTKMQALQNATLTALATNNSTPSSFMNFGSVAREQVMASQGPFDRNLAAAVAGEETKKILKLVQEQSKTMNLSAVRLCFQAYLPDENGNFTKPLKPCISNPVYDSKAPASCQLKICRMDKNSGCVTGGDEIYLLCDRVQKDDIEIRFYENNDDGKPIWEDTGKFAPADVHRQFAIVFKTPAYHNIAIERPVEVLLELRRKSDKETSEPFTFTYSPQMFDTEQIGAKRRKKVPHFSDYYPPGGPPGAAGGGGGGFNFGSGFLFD

[1] = molecular target: T2, GST-Nv-NF-kB (Cys allele) (Nematostella vectensis, UniProt E5G601 2-411)
T2 sequence: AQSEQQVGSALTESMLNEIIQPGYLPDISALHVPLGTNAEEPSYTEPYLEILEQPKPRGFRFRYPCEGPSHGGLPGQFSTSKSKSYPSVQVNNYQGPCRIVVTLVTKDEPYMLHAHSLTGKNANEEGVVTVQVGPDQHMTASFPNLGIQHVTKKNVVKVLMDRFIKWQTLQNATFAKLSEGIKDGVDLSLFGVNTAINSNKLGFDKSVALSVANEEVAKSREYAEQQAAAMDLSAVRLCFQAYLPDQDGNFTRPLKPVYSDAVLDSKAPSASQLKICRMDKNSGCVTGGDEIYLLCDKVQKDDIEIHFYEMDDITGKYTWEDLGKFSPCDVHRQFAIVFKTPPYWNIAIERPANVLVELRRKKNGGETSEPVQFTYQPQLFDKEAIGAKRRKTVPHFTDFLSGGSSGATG

GST-Co-NF-kB = molecular target: T3, GST-Co-NF-kB (Capsaspora owczarzaki, UniProt F1ARL5 200-546)
T3 sequence: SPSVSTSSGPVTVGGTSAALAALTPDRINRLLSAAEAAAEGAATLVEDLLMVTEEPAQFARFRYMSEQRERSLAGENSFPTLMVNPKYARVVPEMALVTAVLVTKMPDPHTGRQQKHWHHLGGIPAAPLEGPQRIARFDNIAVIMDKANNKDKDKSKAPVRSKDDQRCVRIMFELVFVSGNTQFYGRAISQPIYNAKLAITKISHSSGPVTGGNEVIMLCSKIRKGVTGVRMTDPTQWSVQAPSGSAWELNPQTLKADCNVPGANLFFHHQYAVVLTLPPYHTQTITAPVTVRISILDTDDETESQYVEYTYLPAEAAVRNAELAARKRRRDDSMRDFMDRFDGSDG

GST-Dm-Relish = molecular target: T4, GST-Dm-Relish (Drosophila melanogaster, UniProt Q94527 99-473)
T4 sequence: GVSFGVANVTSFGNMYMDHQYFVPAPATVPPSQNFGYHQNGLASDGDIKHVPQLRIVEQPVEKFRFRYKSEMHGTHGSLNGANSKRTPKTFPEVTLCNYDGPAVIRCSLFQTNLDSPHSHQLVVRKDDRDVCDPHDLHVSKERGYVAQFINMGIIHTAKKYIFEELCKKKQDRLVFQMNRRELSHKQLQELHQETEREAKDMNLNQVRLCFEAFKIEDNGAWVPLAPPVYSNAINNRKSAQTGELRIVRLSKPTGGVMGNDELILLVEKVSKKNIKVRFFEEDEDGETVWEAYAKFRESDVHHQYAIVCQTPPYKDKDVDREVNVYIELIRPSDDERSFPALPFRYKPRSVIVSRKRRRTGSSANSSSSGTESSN

GST-Aq-NF-kB = molecular target: T5, GST-Aq-NF-kB (Amphimedon queenslandica, UniProt A9Y5G7 2-389)
T5 sequence: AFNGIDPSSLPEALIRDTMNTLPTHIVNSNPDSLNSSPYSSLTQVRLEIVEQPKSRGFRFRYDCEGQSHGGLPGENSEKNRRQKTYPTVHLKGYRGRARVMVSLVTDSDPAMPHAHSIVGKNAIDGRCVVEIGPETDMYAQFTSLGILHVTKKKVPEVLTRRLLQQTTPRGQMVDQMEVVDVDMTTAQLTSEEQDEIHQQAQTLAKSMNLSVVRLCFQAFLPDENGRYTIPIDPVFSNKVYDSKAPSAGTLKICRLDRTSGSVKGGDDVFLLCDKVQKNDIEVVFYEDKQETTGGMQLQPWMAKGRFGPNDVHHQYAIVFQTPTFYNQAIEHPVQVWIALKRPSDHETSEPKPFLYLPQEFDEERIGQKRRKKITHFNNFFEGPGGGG

Row | Sequence | binding signal (GST-Ap-NF-kB RHD) [z-score] | binding signal [1] [z-score] | binding signal (GST-Co-NF-kB) [z-score] | binding signal (GST-Dm-Relish) [z-score] | binding signal (GST-Aq-NF-kB) [z-score]
1 | CCGATTAACATCAGGGATCACCCTGATGTTAATCGGGTCTTGATTCGCTTGACGCTGCTG | 3.86 | 2.9 | 1.02 | 6.12 | 5.65
2 | CCGATTAACATCAGAAATTCCCATGATGTTAATCGGGTCTTGATTCGCTTGACGCTGCTG | 4.5 | 6.44 | 4.07 | 5.05 | 4.99
3 | CCGATTAACATCAGGGGTCCCCATGATGTTAATCGGGTCTTGATTCGCTTGACGCTGCTG | 4.7 | 2.57 | 1.99 | 7.31 | 3.6
4 | CCGATTAACATCAGGACTCTCCCTGATGTTAATCGGGTCTTGATTCGCTTGACGCTGCTG | 3.59 | 5.02 | 1.1 | 2.07 | 7.56
5 | CCGATTAACATCAACTCCCCCCCTGATGTTAATCGGGTCTTGATTCGCTTGACGCTGCTG | 6.64 | 4.56 | 7.71 | 5.06 | 5.08
6 | CCGATTAACATCACCCCAGCCCCTGATGTTAATCGGGTCTTGATTCGCTTGACGCTGCTG | 3.28 | 1.93 | 2.88 | 2.39 | 2.91
7 | CCGATTAACATCAGGATCTTCCCTGATGTTAATCGGGTCTTGATTCGCTTGACGCTGCTG | 3.64 | 3.68 | 1.18 | 1.53 | 5.89
8 | CCGATTAACATCAGGAAGTTCCCTGATGTTAATCGGGTCTTGATTCGCTTGACGCTGCTG | 4.78 | 5.36 | 2.57 | 4.82 | 7.74
9 | CCGATTAACATCAAAAGAATCCCTGATGTTAATCGGGTCTTGATTCGCTTGACGCTGCTG | 3.44 | 3.59 | 1.15 | 5.35 | 4.69
10 | CCGATTAACATCACGGAGTTCCCTGATGTTAATCGGGTCTTGATTCGCTTGACGCTGCTG | 2.6 | 1.63 | 1.53 | 5 | 4.63
11 | CCGATTAACATCAGGGAAGTCCATGATGTTAATCGGGTCTTGATTCGCTTGACGCTGCTG | 2.24 | 2.51 | 1.08 | 7.44 | 4.62
12 | CCGATTAACATCAGGCACTCCCCTGATGTTAATCGGGTCTTGATTCGCTTGACGCTGCTG | 4.75 | 3.18 | 2.45 | 3.63 | 4.71
13 | CCGATTAACATCAGGGGAGAAAATGATGTTAATCGGGTCTTGATTCGCTTGACGCTGCTG | 4.25 | 5.5 | 8.56 | 2.26 | 3.89
14 | CCGATTAACATCAGGGGGATGGATGATGTTAATCGGGTCTTGATTCGCTTGACGCTGCTG | 3.8 | 3.13 | 3.52 | 2.24 | 3.5
